# GLP1R ag – agonists of human GLP-1 receptor. P43220. HEK293 GLP-1R CRE-luciferase, luminescence, 4-6 h; cells express a hypersensitive GLP-1R form. Potency, µM (highest dose often 45.6 µM), without a hit: at the highest dose activation, actives largely listed as activators. 380,000 tested, 0.007% active. AID 624172; further: % of control where 0% means no effect
# GLP-1R inv ag – GLP-1 receptor (human) inverse agonism; P43220; HEK293 GLP-1R CRE-luciferase, luminescence, 24 h; GLP-1R form is constitutively active; Potency, µM (top dose mostly 38.3 µM), inactives show at the highest dose activity change, negative = inhibition, hits mostly inhibitors; 410,000 tested, 1.6% active; further: on the % scale 0 is the no-effect control and ±100 the full control effect; nearly all actives have a fitted effect of over 55% in size
#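 Inverse agonism was detected as reduced cAMP-driven luciferase luminescence after 24 h compound treatment. The cells were HEK293 clones expressing constitutively active human GLP-1R with the reporter. Reporter-only and GPR119 cell lines served as counterscreen controls.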
# PTHR1 agonist – PTHR1 (human) receptor agonism; Q03431; HEK293 GP2 PTHR1 cells, GloSensor cAMP luminescence, 1 h; Potency, µM (highest dose often 115 µM), without a hit: at the highest dose activation, actives largely listed as activators; 410,000 tested, 0.075% active; AID 743266; further: nearly all actives have a fitted effect of over 55% in size
# Target sequence (Q03431 whole entry, looked up): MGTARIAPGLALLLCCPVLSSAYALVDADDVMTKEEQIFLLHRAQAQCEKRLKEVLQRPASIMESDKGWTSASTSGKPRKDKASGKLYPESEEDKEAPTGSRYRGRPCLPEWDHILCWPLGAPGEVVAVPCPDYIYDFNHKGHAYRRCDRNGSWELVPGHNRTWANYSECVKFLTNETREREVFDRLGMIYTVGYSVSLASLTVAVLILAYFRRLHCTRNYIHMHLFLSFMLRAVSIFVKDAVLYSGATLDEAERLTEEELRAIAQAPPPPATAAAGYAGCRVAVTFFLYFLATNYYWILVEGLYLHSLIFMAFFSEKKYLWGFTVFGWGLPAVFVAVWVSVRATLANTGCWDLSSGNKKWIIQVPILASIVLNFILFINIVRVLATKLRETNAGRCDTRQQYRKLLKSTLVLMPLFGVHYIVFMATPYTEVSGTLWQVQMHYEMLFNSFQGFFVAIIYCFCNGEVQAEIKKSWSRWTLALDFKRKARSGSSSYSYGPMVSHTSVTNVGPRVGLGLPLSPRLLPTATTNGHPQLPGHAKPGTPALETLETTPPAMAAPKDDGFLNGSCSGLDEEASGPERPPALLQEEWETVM
#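 HEK-293-derived GP2 cells expressing PTHR1 and a GloSensor cAMP reporter, 3,000/well, plated overnight, given luciferin plus IBMX (each 0.5 mM as added) for 1 h at 37 °C, then compound for 1 h at 37 °C. Luminescence was read after 15 min at room temperature.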
# HEK293 tox – cytotoxic in the GLP-1 receptor inverse agonist counter-screen; HEK293 cAMP-luciferase reporter cells, luminescence, 24 h; Potency, µM (doses to about 38.3 µM), inactives show top-dose activity change, negative = inhibition, usual class: inhibitors; 410,000 tested, 0.13% active;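 further: loss of luciferase light is scored as toxicity; on the % scale 0 is the no-effect control and ±100 the full control effect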
#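 Cells in DMEM/10% Nu serum/1% pen-strep, 1536-well format. Pre-incubated 12 h, dosed with 23 nL compound, incubated a further 24 h. Luciferase detection, 12 min at room temp, luminescence.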
# The depositor's hits bear a star; i = inactive; u = inconclusive; x = no result given; [ ] = another dose, or the depositor's remark. Rows were chosen to be rich in hits. Some 1.7% of all compounds tested hit in one or more screens of this group. The call rests on the fitted dose curve; in most records, active means well fitted curve in the direction sought with a large enough effect; inconclusive means small, poorly fitted or top-dose-only effect, or another doubt; inactive means no such curve, though single readings can be large; an effect the other way counts as inactive or inconclusive. Potency means the concentration at half of the fitted maximal effect.
SMILES,GLP1R ag,GLP-1R inv ag,PTHR1 agonist,HEK293 tox
O=C(CCNS(=O)(=O)c1ccccc1)NCCCSc1ccccc1,-4%,10%,-30%,8%
O=C1OC2C(O)C(O)OC2C1O (stereo unspecified),2%,x,x,x
O=C(O)c1ccccc1C(=O)Nc1ccc(Nc2ccc([N+](=O)[O-])cc2[N+](=O)[O-])cc1,10%,28%,i,-25%
CC1C/C(=N\NC(=O)c2cccnc2)CC(C)(C)C1 (stereo unspecified),-14%,5%,-25%,0%
COc1ccccc1CNC(=O)C(Cc1ccccc1)NS(=O)(=O)c1ccc2c(c1)CCN2C(C)=O (stereo unspecified),x,2%,-39%,-2%
CCCc1c(C(=O)N/N=C/c2c[nH]c3ccccc23)nnn1-c1nonc1N,-6%,u,-29%,-9%
CCc1ccc(C(C)NC(=O)c2ccc3c(c2)OCO3)cc1 (stereo unspecified),12%,11µM*,-13%,-3%
COc1ccccc1N1CCN(S(=O)(=O)c2ccc3c(c2)NC(=O)C(C)S3)CC1 (stereo unspecified),5%,10µM*,-85%,-5%
CCN1CCN(c2ccc(NC(=O)c3ccc(OC)c(S(=O)(=O)N4CCCC4)c3)cc2)CC1,18%,-7%,-27%,-5%
Cn1c(CNc2ccc(Cl)cc2)nnc1SCc1ccccc1,2%,-10%,-16%,1%
O=C1N(Cc2cccc(Cl)c2)C[C@@H]2C[C@@H](c3cccc4cccnc34)N3CCC[C@@]123,5%,u,i,-12%
CN(C(=O)Cn1c(=O)n(Cc2ccc(C(=O)NCc3ccc4c(c3)OCO4)cc2)c(=O)c2ccccc21)c1ccccc1,3%,-17%,-21%,-7%
CCCC(C)NC(=O)c1nc(-c2ccccc2)n(-c2ccccc2)n1 (stereo unspecified),24%,8.9µM*,i,-1%
Cc1ccc(C(=O)CSc2nnnn2C(C)C)c(C)c1,-4%,4.5µM*,-20%,-4%
CCc1noc(-c2ccc(N(C)Cc3ccc(OC)cc3)c([N+](=O)[O-])c2)n1,x,u,-27%,-28%
Clc1ccc(CN2CCc3c([nH]c4ccccc34)C2)cc1Cl,-10%,4µM*,-2%,u
Cn1c(-c2ccc(Cl)cc2)cnc1NCc1cc2c(cc1[N+](=O)[O-])OCO2,-2%,4µM*,-21%,u
CCO[C@H]1OC(C(=O)NCc2nc3ccccc3[nH]2)=C[C@@H](C)[C@@H]1CCCO,-1%,-6%,i,-9%
Cc1ccccc1S(=O)(=O)Cc1ccc(C(=O)NCc2ccccc2Cl)o1,x,8%,i,1%
CCOc1ccc(-c2cn3c(n2)sc2cc(C(=O)NCCCN(CC)CC)ccc23)cc1,x,10µM*,-15%,u
COc1ccc(NC(=S)N(CCc2c(C)[nH]c3ccc(C)cc23)Cc2ccco2)cc1,1%,u,-36%,-18%
CCOC(=O)c1cnc(-n2nc(C)cc2C)nc1Nc1ccc(N(C)C)cc1,6%,1.6µM*,-34%,1.1µM*
COc1ccc(/C=C(\CC(=O)O)c2nc3ccccc3o2)cc1,11%,8%,i,2%
O=C(Nc1cccc(C(F)(F)F)c1)C1CCN(S(=O)(=O)c2cccc3nsnc23)CC1,-3%,u,-32%,-11%
Cc1ccc(NC(=O)C(Cc2ccccc2)NS(=O)(=O)c2ccc3c(c2)c(=O)n(C)c(=O)n3C)c(C)c1 (stereo unspecified),-2%,-1%,-10%,2%
SMILES,GLP1R ag,GLP-1R inv ag,PTHR1 agonist,HEK293 tox
C=CCn1c(Cc2cccs2)nnc1SCC(=O)c1cccc(Br)c1,6%,5.6µM*,i,-9%
CCO[C@H]1OC(C(=O)NCc2nc3ccccc3[nH]2)=C[C@@H](C2CCCCC2)[C@@H]1CCCO,4%,10µM*,-5%,-45%
CN(C)Cc1cc(C(F)(F)F)ccc1C(O)(c1ccccc1)c1ccccc1,-8%,8.9µM*,-19%,u
Cc1ccc(CN(C)C(=O)CN2C(=O)NC(c3ccccc3)(c3ccccc3)C2=O)c(C)c1,-1%,3.5µM*,-7%,-15%
CCOC(=O)N1CCC(N(CCN(C)C)C(=S)Nc2cc(Cl)ccc2C)CC1,11%,5.6µM*,-11%,u
O=C(N/N=C/c1ccc(O)c(O)c1)NC12CC3CC(CC(C3)C1)C2,13%,57%,-17%,-3%
CC(NC(=O)CCCN1C(=O)CCn2nc(-c3cn(C)c4ccccc34)cc21)c1ccccc1 (stereo unspecified),x,-26%,i,-27%

# High-throughput results as filed in PubChem BioAssay.
